Hit rate of the full screen: of about 300,000 compounds, about 3,600 (1.2%) were called active. Rule as the data show it: active = activation above about 30% (passing the limit was not always enough); inconclusive = no clear call, values can overlap the other calls. The list comes from a sample in which actives are over-represented; it also holds similar structures and randomly drawn compounds. Where a SMILES comes first, the peptide text is derived from it. [ ]: non-standard residue; d: D form. The star is where a group is joined. PhAc = O=C(Cc1ccccc1)*
assay: Wnt/beta-catenin pathway activators, primary screen, cell-based, plate reader, single point (AID 743398); settings: Wnt/beta-catenin reporter cell assay, activator, at 9.35 µM, active compounds read high;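 also: 0% = neutral control wells and 100% = positive control wells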

Structure (SMILES) | activation
NC(=O)CSc1nnc(NC(=O)c2ccc3ccccc3c2)s1 | 39.8% (active)
CCN(CCn1cccn1)Cc1cn[nH]c1-c1ccc(OC)cc1F | 33.5% (active)
CCc1nc2c(OCCOc3ccccc3)cccn2c1N(C)C(=O)c1ccccc1F | -2.42% (inactive)
Cc1cccc2c1N(CC(=O)OC(C)C)C(=O)C2=O | -1.39% (inactive)
O=C(CN1CCN(c2ccc(Cl)cc2)CC1)c1ccccc1 | 0.814% (inactive)
O=C(Nc1ccccc1N1CCN(C(=O)c2ccccc2)CC1)c1ccc2c(c1)OCO2 | 1.55% (inactive)
Cc1ccc(Sc2cc(C(=O)c3ccccc3C(=O)O)ccc2[N+](=O)[O-])cc1 | 0.926% (inactive)
COc1ccc(C2=NN(C(C)=O)C(c3ccccc3)C2)cc1 (stereo unspecified) | 3.24% (inactive)
O=C(c1ccccc1)N1N=C(c2ccccc2O)CC1c1ccc(Br)cc1 (stereo unspecified) | -1.76% (inactive)
CSCCC(C(=O)NC(C)(C)C)n1c(-c2ccccc2)nc2ccccc21 (stereo unspecified) | 2.95% (inactive)
CCOC(=O)C1=C(C)NC(SC)=NC1c1ccccc1 (stereo unspecified) | -2.32% (inactive)
COc1cccc(-c2cnc3c(NC(C)=O)cc(-c4cccc(NC(C)=O)c4)cn23)c1 | -2.59% (inactive)
O=C(O)c1cc(S(=O)(=O)N(Cc2ccccc2)c2ccccc2)ccc1Cl | 1.67% (inactive)
CCOC(=O)[C@]12CCCC=C1N(CCC1=CCCCC1)C(=O)[C@H](CC(=O)N1CCSCC1)C2 | -2.19% (inactive)
CC1CCCCC1NC(=O)Cn1c(=O)cnc2ccccc21 (stereo unspecified) | -3.58% (inactive)
OC(c1ccccc1)(c1ccccc1)C1CCN(CCCOc2ccccc2)CC1 | -5.07% (inactive)
Cc1cc(C)n2c(NCc3ccccc3)c(CC(C)C)nc2n1 | -0.325% (inactive)
COc1ccc(Nc2nnc(C)c3ccccc23)cc1 | 1.79% (inactive)
Cc1ccc(NC(=O)Nc2ccccc2)c(Br)c1 | 50.8% (active)
CCC(C)N(C(=O)CSc1ncnc2c1cnn2-c1ccccc1)C1CCS(=O)(=O)C1 (stereo unspecified) | 0.0855% (inactive)
O=C1/C(=C/c2cccs2)CCC1C1CCCC1 (stereo unspecified) | 39.6% (active)
CC(C)Oc1ccc(CN2CCC2(C)C(=O)NCc2ccc(C(F)(F)F)cc2)cc1 (stereo unspecified) | -2.84% (inactive)
CCOC(=O)N1CCN(C(=O)C[C@@H]2C[C@@]3(C(=O)OC)CCCCC=C3N(CCC3=CCCCC3)C2=O)CC1 | -3.76% (inactive)

Structure (SMILES) | activation
CCc1nc(SCC(=O)NNC(=O)c2ccc(C)cc2)c2ccccc2n1 | -1.15% (inactive)
O=CNc1cc(-c2ccc(C(=O)N3CCOCC3)cc2)cn2c(-c3ccc(F)cc3)cnc12 | -3.58% (inactive)
Cc1ccc(C(O)c2ncc(-c3ccccc3F)[nH]2)cc1F (stereo unspecified) | -2% (inactive)
C=CCn1nc(C(=O)OCC)cc1-c1sc(NC(=O)c2ccccc2)nc1C | -1.67% (inactive)
c1ccc(C2=Nc3cccc4cccc(c34)N2)cc1 | -4.88% (inactive)
COC(=O)Cc1[nH]n(-c2nc3ccccc3s2)c(=O)c1C(C)=Nc1ccc(OC)cc1 | -8.84% (inactive)
CSCCC(c1nnnn1Cc1ccccc1)N1CCN(C/C=C/c2ccccc2)CC1 (stereo unspecified) | -2.2% (inactive)
Fc1cccc(Cc2c(-c3cccc(Cl)c3)nc3ccc(Br)cn23)c1 | 16.8% (inactive)
Cc1ccc(-n2cc3ccc([N+](=O)[O-])cc3n2)cc1 | 44.6% (active)
CN(Cc1ccccc1)S(=O)(=O)c1nnc(NC(=O)c2ccccc2F)s1 | -0.354% (inactive)
c1ccc2c(c1)nnn2-c1ccncc1 | -1.47% (inactive)
CCCCc1c(-c2ccc(Cl)cc2)ncn1CCc1ccccc1OC | -10.4% (inactive)
CCOC(=O)c1cccc(NC(=O)CN2C(=O)C3CC=CCC3C2=O)c1 (stereo unspecified) | 0.82% (inactive)
CCOC(=O)N1CCC(Nc2c(NCCN3CCN(c4cccc(Cl)c4)CC3)c(=O)c2=O)CC1 | -0.679% (inactive)
COc1ccc(Cn2c(-c3ccc(Cl)cc3)c[n+]3ccccc23)cc1 | 68.9% (active)
COC(=O)C1=C(C)N(Cc2cccc(C(F)(F)F)c2)C(=NCc2ccccc2)NC1c1ccc(Cl)cc1 (stereo unspecified) | -31.1% (inactive)
Cc1ccc(NC(=O)c2sccc2C)cc1[N+](=O)[O-] | 44.6% (active)
O=C(O)CSCc1nc2ccccc2s1 | 39.2% (active)
Cc1ccc(OCC(=O)Nc2nnc(-c3ccco3)s2)cc1 | -0.584% (inactive)
CC(=O)NC(c1cccs1)c1cc(Br)c2cccnc2c1O (stereo unspecified) | -2.66% (inactive)
O=C(NN=Cc1ccc(N2CCOCC2)cc1)c1cc2ccccc2cc1O | -3.76% (inactive)
C[C@H]1[C@H](c2ccccc2)Oc2cc(Br)ccc2S(=O)(=O)N1Cc1cccc(F)c1 | -3.84% (inactive)
Cn1c(Cn2nnc3ccccc32)nnc1SCC(=O)c1ccccc1F | 85.8% (active)

Structure (SMILES) | activation
Cc1ccc(S(=O)(=O)N(CCc2ccccc2)c2ccc3c(c2)C2CC3CCN2C(=O)OCc2ccccc2)cc1 (stereo unspecified) | -4.45% (inactive)
CC(=O)Oc1ccc(Cn2c(C)c(C(=O)NCc3ccc(C#N)cc3)sc2=O)cc1 | -1.94% (inactive)
COc1ccc(Nc2ccc3ccccc3c2)cc1 | 50.4% (active)
NC(=O)c1c(NC(=O)c2ccccc2)sc2c1CCCC2 | 1.12% (inactive)
Cc1ccc2nc(-c3ccc(CN4CCC(n5cc(-c6ccccc6)[nH]c5=O)CC4)cc3)c(-c3ccccc3)nc2c1 | -0.633% (inactive)
Cc1ccc(NC(=O)N2c3ccccc3SC2c2ccco2)c(C)c1 (stereo unspecified) | 4.58% (inactive)
CNC(=O)c1ccc(CN(C)C(=O)c2cc(C3CC3)nc3c2cnn3C(C)C)cc1 | 7.06% (inactive)
COC(=O)[C@H]1C[C@H](OC(=O)NCc2ccccc2)[C@@]2(O)CN(S(=O)(=O)c3ccc(C)cc3)CC2[C@H]1C(=O)OC (stereo partly specified) | 0.0463% (inactive)
COc1ccccc1N=Cc1c(O)c2ccccc2oc1=O | 59% (active)
C=CCOc1cccc(C2C(C(=O)c3ccc(C)o3)=C(O)C(=O)N2CCN2CCOCC2)c1 (stereo unspecified) | -3.18% (inactive)
CC(C)CC1C(=O)N(Cc2cn(CC3CCCCC3)nn2)CCS(=O)(=O)N1Cc1ccc(-c2ccc(Cl)cc2)cc1 (stereo unspecified) | -6.32% (inactive)
Cc1ccc(-c2cn(S(=O)(=O)c3cccc([N+](=O)[O-])c3)nc2N)cc1 | -0.55% (inactive)
Cc1nc(NC(=O)C23CCC(C)(C(=O)O2)C3(C)C)sc1C (stereo unspecified) | -2.53% (inactive)
CC(=O)c1ccc2c(c1)OCCOCCOc1ccc(C(C)=O)cc1OCCOCCO2 | 1.05% (inactive)
CC1CCN(C(=O)c2ncn3c2C(=O)N[C@@H](C)C3)CC1 | -1.28% (inactive)
C[C@@H]1Cn2cnc(C(=O)Nc3ccc(CNC(=O)OC(C)(C)C)cc3)c2C(=O)N1 | -0.752% (inactive)
Cc1cc(OC(=O)NCCc2ccc(F)cc2)ccc1F | 2.45% (inactive)
COCc1cc(=O)n2[nH]c(C)c(-c3ccccc3)c2n1 | 47.6% (active)
Cc1ccc(S(=O)(=O)N2CCN(C(=O)Cn3c(=O)cnc4ccccc43)CC2)c(C)c1 | 68.6% (active)
COc1cc2ccccc2cc1C(=O)Nc1ccc(NC(=O)c2cccs2)cc1 | -6.22% (inactive)
NC(=O)CSc1nnc(NC(=O)c2ccc(Br)o2)s1 | 3.36% (inactive)
O=C(NNc1ncnc2c1cnn2-c1ccccc1)c1ccco1 | 0.184% (inactive)
O=C(CSc1nc2ccccc2o1)N/N=C/c1ccccc1C(=O)O | 25.7% (inactive)

Structure (SMILES) | activation
O=C(NCC(=O)N1CCCCCCC1)c1ccccc1Cl | 12.1% (inactive)
O=S(=O)(Nc1ccc2cn[nH]c2c1)c1ccccc1 | -1.72% (inactive)
CCOC(=O)c1ccc(-c2ccc3ncnc(N(C)Cc4sccc4C)c3c2)o1 | 7.57% (inactive)
COC(=O)c1ccc(NC(=O)c2ccco2)cc1 | 58% (active)
CC(C)C[C@H](NC(=O)CC1CCCC1)C(=O)N1CCC[C@H]1C(=O)NCc1ccccc1 | 3.46% (inactive)
CCOC(=O)N1CCN(C(=O)COc2ccc3oc4c(c3c2)CCCC4)CC1 | -0.344% (inactive)
O=C(O)c1ccc2c(c1)C(=O)N(c1ccc(/C=C/C(=O)c3ccccc3)cc1)C2=O | 31.9% (active)
Cc1ccccc1S(=O)(=O)N1[C@@H](c2cccc(Cl)c2)C(C(=O)OC(C)(C)C)=CC[C@H]1c1ccc(Cl)cc1 | -9.66% (inactive)
O=C(Nc1c(Cl)c(C2CC2)nn1-c1ccccc1)C(Cl)(Cl)Cl | -2.16% (inactive)
COc1ccccc1-c1ccc([C@@H]2C[C@H]3[C@H](CON3C)CN2S(=O)(=O)c2cc(Cl)cc(Cl)c2)cc1 | -3.43% (inactive)
Nc1nc2c(ncn2[C@@H]2O[C@H](C(=O)N[C@H](Cc3ccccc3)C(=O)NCC3CCCCC3)[C@@H](O)[C@H]2O)c(=O)[nH]1 | -6.28% (inactive)
CCOC(=O)C=Cc1ccc(C(=O)OCC)[nH]1 | -4.57% (inactive)
O=[N+]([O-])c1ccc(C(S(=O)(=O)Cc2ccccc2)S(=O)(=O)Cc2ccccc2)cc1 | -5.67% (inactive)
O=C(Nc1ccccc1F)c1ccc2c(c1)OCO2 | 44% (active)
CS(=O)(=O)N1CCc2nc(-c3ccccc3)sc2C1 | 35.7% (active)
Cc1[nH]n(C)c(=O)c1C(=O)c1c(-c2c(Cl)cccc2Cl)noc1C | 4.17% (inactive)
Cc1ccc(S(=O)(=O)N2CC3C(=O)C[C@@H](c4ccccc4Cl)N(S(=O)(=O)c4ccc(C)cc4)C3CC2c2ccccc2)cc1 (stereo partly specified) | -1.39% (inactive)
O=C(CCc1ccc(O)cc1)NN=Cc1cc(Br)ccc1O | -2.84% (inactive)
CN1CCCc2nc(-c3ccccc3)ccc21 | 28.7% (inactive)
NC(=O)c1ccccc1N(Cc1ccccc1)S(=O)(=O)c1ccccc1 | 30% (active)
Cc1cc(C)nc(N2CCC(C(=O)Nc3ccc4c(c3)OCCO4)CC2)n1 | -5.24% (inactive)
CC(C)C[C@@H](NC(=O)[C@H]1CCCN1C(=O)Cc1ccccc1)C(N)=O (PhAc-[dP]-[dL]-NH2) | 0.192% (inactive)
